43 molecules from paper PMC4336329 (PLoS ONE, 2015) can be followed below.

The whole screen tested about 310,000 compounds, of which about 14,000 (4.5%) showed an effect of 50% or more. Effects have a minus sign here. The entries come from a sample that favours strong results as a whole.
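Note: peak tail current of the secondary pulse compared with the same well before compound.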

The test deals with human ether-à-go-go-related gene (hERG) potassium channel (human, UniProt Q12809). Put plainly: primary screen, population patch clamp on CHO cells stably expressing hERG; higher = less effect of the substance.
Sequence of human ether-à-go-go-related gene (hERG) potassium channel (Q12809 whole entry, looked up): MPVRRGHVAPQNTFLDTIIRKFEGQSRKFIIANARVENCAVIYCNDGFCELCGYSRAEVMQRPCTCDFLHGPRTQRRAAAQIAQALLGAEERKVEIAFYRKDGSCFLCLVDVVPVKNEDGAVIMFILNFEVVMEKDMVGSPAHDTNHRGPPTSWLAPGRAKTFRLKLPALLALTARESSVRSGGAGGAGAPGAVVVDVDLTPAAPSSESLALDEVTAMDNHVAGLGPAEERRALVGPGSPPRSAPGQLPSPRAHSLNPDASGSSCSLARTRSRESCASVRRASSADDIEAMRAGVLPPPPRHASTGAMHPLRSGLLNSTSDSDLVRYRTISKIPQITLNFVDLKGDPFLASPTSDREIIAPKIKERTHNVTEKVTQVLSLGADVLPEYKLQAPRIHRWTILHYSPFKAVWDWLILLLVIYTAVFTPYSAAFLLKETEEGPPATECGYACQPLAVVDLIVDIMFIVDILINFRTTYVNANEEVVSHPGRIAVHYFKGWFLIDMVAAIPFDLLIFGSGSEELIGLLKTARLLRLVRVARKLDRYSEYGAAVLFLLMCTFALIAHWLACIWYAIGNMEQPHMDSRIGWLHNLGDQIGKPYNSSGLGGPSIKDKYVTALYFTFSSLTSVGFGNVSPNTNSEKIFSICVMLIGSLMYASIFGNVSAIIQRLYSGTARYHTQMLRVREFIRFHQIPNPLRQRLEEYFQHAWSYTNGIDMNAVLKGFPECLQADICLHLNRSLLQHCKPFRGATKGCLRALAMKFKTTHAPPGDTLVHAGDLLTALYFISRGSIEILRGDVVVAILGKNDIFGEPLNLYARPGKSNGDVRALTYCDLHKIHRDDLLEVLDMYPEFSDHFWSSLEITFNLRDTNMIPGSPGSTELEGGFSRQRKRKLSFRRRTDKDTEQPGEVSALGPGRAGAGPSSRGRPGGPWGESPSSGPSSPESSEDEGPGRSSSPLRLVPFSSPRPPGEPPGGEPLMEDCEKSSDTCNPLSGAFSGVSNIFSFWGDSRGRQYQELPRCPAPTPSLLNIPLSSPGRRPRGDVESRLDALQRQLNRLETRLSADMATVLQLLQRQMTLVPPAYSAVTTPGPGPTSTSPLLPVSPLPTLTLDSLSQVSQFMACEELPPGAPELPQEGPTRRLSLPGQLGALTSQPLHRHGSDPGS
For the molecule `CC(C(=O)NC1CCCCC1)N1CCN(S(=O)(=O)c2cccs2)CC1` (stereo not shown), the “hERG current change (%, negative = inhibition) at 10uM” value is reported as -9.2%. As for `Cc1cccc(-c2nnc(SCC#N)n2C)c1`, the figure is 13.2%.

For the molecule `COc1ccc(C(=O)NC2CC(C)(C)Cc3c2cnn3-c2ccccc2C)o1` (stereo not shown), the “hERG current change (%, negative = inhibition) at 10uM” value stood at -30.5%. For `COCCNC(=O)C1CC2Cn3c(nc4cc(C)c(C)cc43)C2N1C` (stereo not shown), the “hERG current change (%, negative = inhibition) at 10uM” value was 8.23%. The same measure for `C=CCNC(=O)C1CCN(c2cc(C)nc(-c3ccccc3)n2)CC1`: -58.2%; for `CCOc1ccc(CCNC(=O)CN(C)S(=O)(=O)c2cccc3nsnc23)cc1OCC`: -9.79%; for `Cc1ccc(N(CC(=O)NC2CCCCC2)S(=O)(=O)c2cccs2)cc1`: 5.9%. As for `CCN(CCNC(=O)C1CCN(S(C)(=O)=O)CC1)c1ccccc1`, the figure is -1.8%. Regarding `COc1ccc(CN2CCC(C)CC2)cc1OCc1ccccc1`, the “hERG current change (%, negative = inhibition) at 10uM” value is reported as -49.6%. As for `COc1ccc(CCC(=O)N2CCN(c3ccc([N+](=O)[O-])cc3)CC2)cc1OC`, the figure is -81.5%. As for `COc1ccc(CCNC(=O)c2ccc(CS(=O)Cc3ccc(Cl)cc3)o2)cc1OC` (stereo not shown), the figure is -26.7%; as for `COc1ccccc1/C=C1\SC(=S)N(CCC(=O)N2CCCCC2CCO)C1=O` (stereo not shown), 16.7%. As for `COc1ccc(CCNC(=S)Nc2cccc(C)c2)cc1`, the “hERG current change (%, negative = inhibition) at 10uM” value was -8.64%. The same measure for `Cc1cccc(C)c1NC(=O)CN(C)C(=O)c1cc([N+](=O)[O-])ccc1N1CCOCC1`: 24.1%. The same measure for `CC(C)c1c(C(=O)N/N=C/c2ccsc2)nnn1-c1nonc1N`: 23.8%. The same measure for `CCN(CCCC(=O)c1ccc(F)cc1)CCc1ccccc1.Cl`: -84.5%.

For the molecule `CS(=O)(=O)Nc1cccc(C2=NN(S(C)(=O)=O)C(c3ccc4c(c3)OCO4)C2)c1` (stereo not shown), the “hERG current change (%, negative = inhibition) at 10uM” value was -62.3%. Turning to `Cc1ccc(NC(=O)C(=O)NCC2CCN(C(=O)c3cccc([N+](=O)[O-])c3)CC2)cc1`, the “hERG current change (%, negative = inhibition) at 10uM” value is listed as -16.5%.

Turning to `CCOC(=O)c1c(CN2CCC(C)CC2)n(C)c2cc(Br)c(OC)cc12`, the “hERG current change (%, negative = inhibition) at 10uM” value is on record as 10.5%. The same measure for `CCCCCCCCCC(=O)N[C@H](CN1CCOCC1)[C@H](O)c1ccccc1.Cl`: -16.6%. The same measure for `CN(C)C(=O)/C(=C/c1cn(-c2ccccc2)nc1-c1cccc([N+](=O)[O-])c1)NC(=O)c1ccccc1`: -29.1%; for `CN(Cc1ccc(N(C)C)cc1)C(=O)c1cc2ccccc2o1`: -18.5%; for `CCc1ccc(NC(=O)Cc2ccc(-n3cccc3)cc2)cc1`: 0.973%. In the case of `Cc1nc(N(C)Cc2ccccc2)c2c(C)c(C)sc2n1`, the “hERG current change (%, negative = inhibition) at 10uM” value was -14.8%.

With `O=C(Cc1ccccc1)N/N=C/c1cccnc1`, the “hERG current change (%, negative = inhibition) at 10uM” value is listed as 20.3%.

As to `COc1ccc(N2CCOCC2)c(NC(=O)c2ccco2)c1`, the “hERG current change (%, negative = inhibition) at 10uM” value is listed as -73.1%. As for `CCN(C(=O)COC(=O)c1ccco1)c1c(N)n(Cc2ccccc2)c(=O)[nH]c1=O`, the figure is -0.805%; as for `CN(CCO)C(=O)c1cccc2c1-c1ccccc1C2=O`, 4.12%. The same measure for `CCOc1ccc(N2C(=O)CC(N3CCN(C4CCc5ccccc5C4)CC3)C2=O)cc1` (stereo not shown): -71.5%; for `CCOc1[nH]n(-c2ccc(Cl)cc2)c(=O)c1C=NCc1cccnc1`: -42.1%. The same measure for `Cc1c(C(=O)C(=O)NCCc2ccc(S(N)(=O)=O)cc2)c2ccccc2n1C`: -13.4%.

`CCCNC(=O)c1nn2cc(Br)cnc2c1Cl`: the “hERG current change (%, negative = inhibition) at 10uM” value is on record as -73.2%. Take `CCN(CC)S(=O)(=O)c1ccc2c(c1)nc(SCC(=O)N1CCOCC1)n2-c1ccccc1OC`: the “hERG current change (%, negative = inhibition) at 10uM” value turned out to be -31.1%. The same measure for `Cc1ccc(NS(=O)(=O)c2ccc(-c3csc(C)n3)s2)c(C)c1`: 16%; for `O=C1CC(C(=O)N2CCc3ccccc32)CN1c1ccccc1` (stereo not shown): -6.98%. `CCN1CCN(CCc2nc3cc(NC(=O)COc4ccc(Cl)cc4)ccc3n2C)CC1`: the “hERG current change (%, negative = inhibition) at 10uM” value is recorded as -67.6%.

Take `O=C(CCn1c(=O)[nH]c2ccsc2c1=O)N1CCN(c2cccc(Cl)c2)CC1`: the “hERG current change (%, negative = inhibition) at 10uM” value is reported as -52.3%. The same measure for `CCN1CCN(C(=O)Cc2c(C)n(C(=O)c3ccc(Cl)cc3)c3ccc(OC)cc23)CC1.Cl`: -38.6%; for `COc1ccccc1C(=O)NCC1(c2ccccc2)CCCC1`: 1.65%; for `CCOc1ccc(NC(=O)[C@@H](NC(=O)c2ccccc2)[C@@H](C)CC)cc1`: 2.26%. As for `O=C(CN1CCN(S(=O)(=O)c2ccc(Br)cc2)CC1)N/N=C/c1cccnc1`, the figure is -31.6%; as for `O=C1CCCC(O)=C1C(C#Cc1ccccc1)C1=C(O)CCCC1=O`, -17.9%; as for `O=C(O)CCc1nc2ccccc2c(=O)[nH]1`, 38.7%.
